Data: PubChem BioAssay (NCATS)
Residues, ends and D or L forms follow the SMILES beside them. *: point of attachment. Cbz = O=C(OCc1ccccc1)*

Columns and labels:
[1] = qHTS profiling of the MIPE4 collection as inhibitors of Plasmodium falciparum (DD2) proliferation (AID 743345); conditions: P. falciparum Dd2 in erythrocytes, SYBR Green DNA, 72 h; at 28.5 µM (top of the series) unless noted
In short: (§1)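 Parasite DNA was quantified by SYBR Green I fluorescence (ex 485, em 535 nm) after overnight lysis in saponin/Triton buffer at room temperature. Cultures at 0.3% parasitemia and 2.5% hematocrit were first exposed to compound for 72 h at 37 C; signals were normalised to artemisinin (0.29 uM) and vehicle wells.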

[2] = qHTS profiling of the MIPE4 collection as inhibitors of Plasmodium falciparum (DD2) proliferation (Rep 2) (AID 743346); conditions: P. falciparum Dd2 in erythrocytes, SYBR Green DNA, 72 h; at 28.5 µM (top of the series) unless noted
In short: as §1

[3] = qHTS profiling of the MIPE4 collection as inhibitors of Plasmodium falciparum (HB3) proliferation (AID 743347);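 note: plate controls were DMSO vehicle wells for no effect and artemisinin wells for full effect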; conditions: P. falciparum HB3 in erythrocytes, SYBR Green DNA, 72 h; at 28.5 µM (top of the series) unless noted
In short: as §1

[4] = High-throughput drug toxicity screening in the BPDCN cell line Gen2.2 (AID 1224824); conditions: Gen2.2 BPDCN cells; at 45.8 µM (top of the series) unless noted;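 note: cells exposed to compounds for 48 h before reading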
In short: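 Seed 500 exponentially growing Gen2.2 cells/well; add compounds by pin tool; incubate 48 h, 37 °C, 5% CO2; add CellTiter-Glo, 15 min RT; read luminescence. % activity vs DMSO (100%) and bortezomib (0%).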

SMILES | parasite growth remaining, % of DMSO control (lower = more inhibition) [1] [%] | parasite growth, % of control (lower = inhibition) [2] [%] | growth, % of control [3] [%] | cell viability, % of control (lower = more cytotoxic) [4] [%]
C[C@H]1O[C@H](O[C@H]2[C@H](O)[C@@H](O)[C@@H](O[C@H]3[C@H](O)[C@@H](O)C(O)O[C@H]3CO)O[C@H]2CO)[C@H](O)[C@@H](O)[C@H]1N[C@H]1C=C(CO)[C@@H](O)[C@H](O)[C@@H]1O (some centres not stated) | 127 | 88.4 | 103 | 193
CC(C)C[C@@H](C=O)NC(=O)[C@H](CC(C)C)NC(=O)[C@H](CC(C)C)NC(=O)OCc1ccccc1 (Cbz-Leu-Leu-Leu-aldehyde) | 6.51 | 8.46 | 6.33 | 5.4
CC(C)N1[N]C(=C2C=c3cc(O)ccc3=N2)c2c(N)ncnc21 | 13.1 | 10.7 | 3.6 | 2.36
CCNC(=O)Nc1ccc(-c2nc3c(c(N4CCOC[C@H]4C)n2)CCN(C2COC2)C3)cc1 | 87.1 | 49 | 71.6 | 5.52
C=CCNc1c(O)cc2c(O)c1C[C@@H](C)C[C@H](OC)[C@@H](O)[C@@H](C)C=C(C)[C@H](OC(N)=O)[C@@H](OC)C=CC=C(C)C(=O)N2 | 6.14 | 11.1 | 8.78 | 5.31
C[C@]12CCC(=O)C=C1[C@@H]1CC1[C@H]1[C@H]3[C@@H]4C[C@H]4[C@@]4(CCC(=O)O4)[C@@]3(C)CC[C@H]12 (some centres not stated) | 82.7 | 41.4 | 71.4 | 75.3
CCCCOc1ccc(C(=O)Nc2ccc(F)cc2F)cc1 | 95.7 | 174 | 94.1 | 152
COc1cc(C(=O)NC2CCN(C)CC2)ccc1Nc1ncc2c(n1)N(C1CCCC1)CCC(=O)N2C(C)C | 7.51 | 15.5 | 6.9 | 6.24
